According to PMC7862700, “An all-to-all approach to the identification of sequence-specific readers for epigenetic DNA modifications on cytosine”:

Tests used:
Test in all cases: DAPPL (digital affinity profiling via proximity ligation, sequencing); 10 mM Tris-HCl pH 7.5, 50 mM NaCl, 1 mM DTT, 4% glycerol, room temperature, 30 min; GST-TFs on glutathione beads, 16-mer random dsDNA library, 0.1% formaldehyde crosslink after washing; high values mean tight binding
Conditions in all cases: protein: recombinant; tags: N-terminal GST; dsDNA, one strand shown
[1] = molecular target: T1, FLI1 (Homo sapiens, UniProt Q01543 1-452)
T1 sequence: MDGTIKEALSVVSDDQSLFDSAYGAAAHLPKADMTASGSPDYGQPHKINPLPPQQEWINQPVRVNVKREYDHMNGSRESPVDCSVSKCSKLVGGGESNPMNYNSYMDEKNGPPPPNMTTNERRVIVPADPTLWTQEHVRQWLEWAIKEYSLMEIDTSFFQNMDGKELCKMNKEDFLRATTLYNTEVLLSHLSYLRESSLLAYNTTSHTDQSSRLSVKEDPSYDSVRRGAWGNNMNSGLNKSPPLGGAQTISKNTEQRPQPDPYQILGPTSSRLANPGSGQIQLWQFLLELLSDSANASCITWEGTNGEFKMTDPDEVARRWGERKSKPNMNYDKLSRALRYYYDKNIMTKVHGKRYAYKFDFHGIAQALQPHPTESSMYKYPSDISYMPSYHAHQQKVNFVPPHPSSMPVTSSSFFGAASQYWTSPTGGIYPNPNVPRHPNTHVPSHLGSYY
Method in brief: (§1)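 Beads coated with glutathione captured GST-fused human transcription factors that had been expressed in yeast, and the factors were then given DNA barcodes and pooled with a tag-only sample. The pools were incubated with 200 nmole of a random double-stranded 16-mer DNA library in Tris/NaCl/DTT/glycerol buffer for 30 min at room temperature, washed, crosslinked with 0.1% formaldehyde and proximity-ligated with BsaI/T4 ligase at 37 °C for 1 h. PCR amplification and Illumina NextSeq500 sequencing came last. Binding signal is each hexamer's read frequency for a factor divided by its frequency for the tag-only sample.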

[2] = molecular target: T2, ELK1 (Homo sapiens, UniProt P19419 1-428)
T2 sequence: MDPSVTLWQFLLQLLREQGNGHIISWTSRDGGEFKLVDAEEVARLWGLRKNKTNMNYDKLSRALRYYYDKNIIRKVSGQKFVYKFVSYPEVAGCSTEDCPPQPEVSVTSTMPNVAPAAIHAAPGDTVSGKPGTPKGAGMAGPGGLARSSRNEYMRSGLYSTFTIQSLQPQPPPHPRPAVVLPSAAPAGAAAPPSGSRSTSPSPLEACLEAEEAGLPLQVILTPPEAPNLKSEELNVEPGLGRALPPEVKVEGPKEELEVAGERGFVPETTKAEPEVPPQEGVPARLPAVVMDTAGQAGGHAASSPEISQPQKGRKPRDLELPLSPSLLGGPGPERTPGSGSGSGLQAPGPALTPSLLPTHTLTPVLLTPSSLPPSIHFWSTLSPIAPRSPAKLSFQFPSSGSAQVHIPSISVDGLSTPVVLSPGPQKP
Method in brief: as §1

[3] = molecular target: T3, GABPA (Homo sapiens, UniProt Q06546 1-454)
T3 sequence: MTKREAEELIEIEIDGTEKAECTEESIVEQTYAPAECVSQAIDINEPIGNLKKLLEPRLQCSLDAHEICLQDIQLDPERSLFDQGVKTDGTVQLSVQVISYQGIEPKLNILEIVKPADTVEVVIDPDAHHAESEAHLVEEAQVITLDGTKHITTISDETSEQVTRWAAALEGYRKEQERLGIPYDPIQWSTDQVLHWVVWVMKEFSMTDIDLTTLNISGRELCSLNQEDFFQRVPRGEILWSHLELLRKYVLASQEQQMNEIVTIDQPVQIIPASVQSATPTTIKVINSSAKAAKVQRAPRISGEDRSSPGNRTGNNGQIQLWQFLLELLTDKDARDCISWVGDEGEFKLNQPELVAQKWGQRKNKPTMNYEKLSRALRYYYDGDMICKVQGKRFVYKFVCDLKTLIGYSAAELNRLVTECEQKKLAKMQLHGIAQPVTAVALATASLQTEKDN
Method in brief: as §1

[4] = molecular target: T4, ERG (Homo sapiens, UniProt P11308 1-479)
T4 sequence: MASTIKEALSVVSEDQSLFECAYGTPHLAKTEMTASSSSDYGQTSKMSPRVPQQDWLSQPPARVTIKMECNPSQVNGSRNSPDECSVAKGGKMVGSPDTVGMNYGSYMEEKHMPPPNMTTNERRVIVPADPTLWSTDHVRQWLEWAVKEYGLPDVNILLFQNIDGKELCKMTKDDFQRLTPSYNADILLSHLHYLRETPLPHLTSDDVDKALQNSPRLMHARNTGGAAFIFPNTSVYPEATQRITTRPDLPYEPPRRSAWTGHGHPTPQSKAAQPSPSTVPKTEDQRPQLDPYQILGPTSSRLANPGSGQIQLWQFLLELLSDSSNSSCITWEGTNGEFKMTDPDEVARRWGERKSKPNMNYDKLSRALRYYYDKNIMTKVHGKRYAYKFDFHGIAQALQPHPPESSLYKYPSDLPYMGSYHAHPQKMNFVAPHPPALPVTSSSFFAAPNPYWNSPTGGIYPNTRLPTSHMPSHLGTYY
Method in brief: as §1

[5] = molecular target: ELF1 (Homo sapiens, UniProt P32519 1-619)
Sequence of ELF1 (P32519 whole entry): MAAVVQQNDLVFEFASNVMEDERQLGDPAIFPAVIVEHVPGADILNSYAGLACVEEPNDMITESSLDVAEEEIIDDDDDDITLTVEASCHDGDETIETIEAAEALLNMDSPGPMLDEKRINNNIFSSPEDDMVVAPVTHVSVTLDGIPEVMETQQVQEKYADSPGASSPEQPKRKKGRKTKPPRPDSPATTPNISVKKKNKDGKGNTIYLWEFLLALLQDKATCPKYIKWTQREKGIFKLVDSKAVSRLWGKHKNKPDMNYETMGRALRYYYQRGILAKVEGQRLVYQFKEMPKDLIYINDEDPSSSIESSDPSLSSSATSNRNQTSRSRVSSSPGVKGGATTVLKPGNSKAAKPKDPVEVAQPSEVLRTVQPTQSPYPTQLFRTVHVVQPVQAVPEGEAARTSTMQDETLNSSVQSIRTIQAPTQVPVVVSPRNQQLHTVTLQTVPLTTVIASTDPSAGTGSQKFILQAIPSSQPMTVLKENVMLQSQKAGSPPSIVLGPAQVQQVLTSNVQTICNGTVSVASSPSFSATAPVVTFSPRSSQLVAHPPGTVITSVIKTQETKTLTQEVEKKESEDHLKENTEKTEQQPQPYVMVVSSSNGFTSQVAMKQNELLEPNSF
Method in brief: as §1

[6] = molecular target: T5, EHF (Homo sapiens, UniProt Q9NZC4 1-300)
T5 sequence: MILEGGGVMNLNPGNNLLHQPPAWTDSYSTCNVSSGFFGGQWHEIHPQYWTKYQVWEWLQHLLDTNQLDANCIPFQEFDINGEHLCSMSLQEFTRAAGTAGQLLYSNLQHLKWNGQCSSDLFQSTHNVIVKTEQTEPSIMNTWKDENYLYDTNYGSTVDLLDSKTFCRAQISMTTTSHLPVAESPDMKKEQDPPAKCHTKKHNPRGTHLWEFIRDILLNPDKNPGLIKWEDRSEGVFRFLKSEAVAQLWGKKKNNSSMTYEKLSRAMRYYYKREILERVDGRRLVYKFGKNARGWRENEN
Method in brief: as §1

[7] = molecular target: SPI1 (Homo sapiens, UniProt P17947 1-270)
Method in brief: as §1

[8] = molecular target: SPIB (Homo sapiens, UniProt Q01892 1-262)
Sequence of SPIB (Q01892 whole entry): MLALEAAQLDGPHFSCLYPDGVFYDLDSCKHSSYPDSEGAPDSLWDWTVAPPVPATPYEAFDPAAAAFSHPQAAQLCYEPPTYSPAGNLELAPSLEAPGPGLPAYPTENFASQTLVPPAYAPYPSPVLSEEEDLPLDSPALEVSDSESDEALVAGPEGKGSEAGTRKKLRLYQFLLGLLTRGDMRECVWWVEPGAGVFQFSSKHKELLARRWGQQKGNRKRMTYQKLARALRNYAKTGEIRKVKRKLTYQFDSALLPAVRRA
Method in brief: as §1

[9] = molecular target: T6, ELK3 (Homo sapiens, UniProt P41970 1-407)
T6 sequence: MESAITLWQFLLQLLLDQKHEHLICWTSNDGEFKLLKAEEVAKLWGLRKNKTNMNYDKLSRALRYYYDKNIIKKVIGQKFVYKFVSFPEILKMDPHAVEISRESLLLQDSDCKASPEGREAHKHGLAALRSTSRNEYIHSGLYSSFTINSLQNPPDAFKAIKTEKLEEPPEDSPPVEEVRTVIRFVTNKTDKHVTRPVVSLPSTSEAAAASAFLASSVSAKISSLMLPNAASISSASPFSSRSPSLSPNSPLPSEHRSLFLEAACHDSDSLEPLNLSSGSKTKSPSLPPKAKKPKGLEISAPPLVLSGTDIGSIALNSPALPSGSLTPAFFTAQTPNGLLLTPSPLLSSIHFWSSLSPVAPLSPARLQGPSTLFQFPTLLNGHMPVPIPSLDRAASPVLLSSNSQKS
Method in brief: as §1

[10] = molecular target: T7, FEV (Homo sapiens, UniProt Q99581 1-238)
T7 sequence: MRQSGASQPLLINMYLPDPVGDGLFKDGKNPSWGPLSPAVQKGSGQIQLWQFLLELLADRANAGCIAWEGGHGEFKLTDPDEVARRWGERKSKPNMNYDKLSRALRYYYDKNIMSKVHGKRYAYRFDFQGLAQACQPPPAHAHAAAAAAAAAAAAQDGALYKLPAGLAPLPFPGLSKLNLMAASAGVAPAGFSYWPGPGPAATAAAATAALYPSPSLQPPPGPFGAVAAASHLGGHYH
Method in brief: as §1

[11] = molecular target: ETV5 (Homo sapiens, UniProt P41161 1-510)
Sequence of ETV5 (P41161 whole entry): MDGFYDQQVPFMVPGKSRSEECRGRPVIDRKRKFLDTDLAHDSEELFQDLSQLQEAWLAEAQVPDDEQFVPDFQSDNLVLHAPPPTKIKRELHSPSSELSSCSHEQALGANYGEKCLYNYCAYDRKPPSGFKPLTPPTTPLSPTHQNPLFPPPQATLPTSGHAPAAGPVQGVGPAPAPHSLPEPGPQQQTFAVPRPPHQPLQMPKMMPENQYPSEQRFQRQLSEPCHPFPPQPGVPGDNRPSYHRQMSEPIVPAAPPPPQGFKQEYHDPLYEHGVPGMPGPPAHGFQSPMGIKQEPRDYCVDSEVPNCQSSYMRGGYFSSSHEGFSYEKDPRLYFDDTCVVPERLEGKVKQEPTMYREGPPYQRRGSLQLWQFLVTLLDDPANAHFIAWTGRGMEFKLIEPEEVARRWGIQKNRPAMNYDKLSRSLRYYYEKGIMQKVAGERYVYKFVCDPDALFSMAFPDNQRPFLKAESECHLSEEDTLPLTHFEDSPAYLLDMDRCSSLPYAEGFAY
Method in brief: as §1

[12] = molecular target: T8, SPIC (Homo sapiens, UniProt Q8N5J4 1-248)
T8 sequence: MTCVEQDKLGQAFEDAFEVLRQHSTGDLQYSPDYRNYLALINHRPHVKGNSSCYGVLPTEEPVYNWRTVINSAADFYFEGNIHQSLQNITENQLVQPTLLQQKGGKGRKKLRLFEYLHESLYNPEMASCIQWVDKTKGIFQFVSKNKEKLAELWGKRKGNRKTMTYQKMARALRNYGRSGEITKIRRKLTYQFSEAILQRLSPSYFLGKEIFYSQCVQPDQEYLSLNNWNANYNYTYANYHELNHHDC
Method in brief: as §1

[13] = molecular target: ELF4 (Homo sapiens, UniProt Q99607 1-663)
Sequence of ELF4 (Q99607 whole entry): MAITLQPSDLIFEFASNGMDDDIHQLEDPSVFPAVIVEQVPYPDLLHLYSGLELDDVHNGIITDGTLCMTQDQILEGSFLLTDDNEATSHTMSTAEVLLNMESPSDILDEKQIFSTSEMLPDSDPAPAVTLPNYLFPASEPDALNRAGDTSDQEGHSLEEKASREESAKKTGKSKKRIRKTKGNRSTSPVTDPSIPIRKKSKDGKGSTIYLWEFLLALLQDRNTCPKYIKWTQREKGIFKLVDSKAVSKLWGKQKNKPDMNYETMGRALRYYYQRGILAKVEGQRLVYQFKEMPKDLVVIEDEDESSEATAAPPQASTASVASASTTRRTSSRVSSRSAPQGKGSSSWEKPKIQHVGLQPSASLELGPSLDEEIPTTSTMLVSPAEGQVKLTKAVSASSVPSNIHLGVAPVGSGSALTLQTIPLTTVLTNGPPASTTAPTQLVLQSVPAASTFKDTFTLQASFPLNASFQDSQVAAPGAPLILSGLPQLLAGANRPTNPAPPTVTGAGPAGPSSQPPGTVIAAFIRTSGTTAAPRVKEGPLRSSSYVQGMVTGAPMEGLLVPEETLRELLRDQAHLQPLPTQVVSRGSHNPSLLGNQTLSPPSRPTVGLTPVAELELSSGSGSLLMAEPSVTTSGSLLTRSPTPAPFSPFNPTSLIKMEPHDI
Method in brief: as §1

[14] = molecular target: T9, ELK4 (Homo sapiens, UniProt P28324-2 1-405)
T9 sequence: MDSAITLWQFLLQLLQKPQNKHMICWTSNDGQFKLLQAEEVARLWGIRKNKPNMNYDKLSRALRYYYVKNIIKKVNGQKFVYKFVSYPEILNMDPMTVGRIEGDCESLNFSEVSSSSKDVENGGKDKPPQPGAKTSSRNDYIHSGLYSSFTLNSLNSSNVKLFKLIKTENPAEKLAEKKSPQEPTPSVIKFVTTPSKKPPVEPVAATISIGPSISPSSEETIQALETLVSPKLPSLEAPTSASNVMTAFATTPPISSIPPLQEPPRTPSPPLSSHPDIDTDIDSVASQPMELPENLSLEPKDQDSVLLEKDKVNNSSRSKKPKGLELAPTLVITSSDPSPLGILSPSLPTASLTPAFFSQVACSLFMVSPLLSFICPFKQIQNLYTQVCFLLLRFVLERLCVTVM
Method in brief: as §1

[15] = molecular target: T10, ETV2 (Homo sapiens, UniProt O00321 1-342)
T10 sequence: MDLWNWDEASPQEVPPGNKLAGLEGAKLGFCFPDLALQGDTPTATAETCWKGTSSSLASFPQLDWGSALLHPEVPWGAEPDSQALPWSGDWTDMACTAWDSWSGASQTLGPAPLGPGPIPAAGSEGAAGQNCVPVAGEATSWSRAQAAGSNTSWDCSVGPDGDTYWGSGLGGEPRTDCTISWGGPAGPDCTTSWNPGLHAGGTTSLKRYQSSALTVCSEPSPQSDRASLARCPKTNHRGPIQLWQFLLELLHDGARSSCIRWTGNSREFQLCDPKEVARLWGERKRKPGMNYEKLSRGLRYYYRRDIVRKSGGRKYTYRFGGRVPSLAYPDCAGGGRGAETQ
Method in brief: as §1

[16] = molecular target: T11, ELF3 (Homo sapiens, UniProt P78545 1-371)
T11 sequence: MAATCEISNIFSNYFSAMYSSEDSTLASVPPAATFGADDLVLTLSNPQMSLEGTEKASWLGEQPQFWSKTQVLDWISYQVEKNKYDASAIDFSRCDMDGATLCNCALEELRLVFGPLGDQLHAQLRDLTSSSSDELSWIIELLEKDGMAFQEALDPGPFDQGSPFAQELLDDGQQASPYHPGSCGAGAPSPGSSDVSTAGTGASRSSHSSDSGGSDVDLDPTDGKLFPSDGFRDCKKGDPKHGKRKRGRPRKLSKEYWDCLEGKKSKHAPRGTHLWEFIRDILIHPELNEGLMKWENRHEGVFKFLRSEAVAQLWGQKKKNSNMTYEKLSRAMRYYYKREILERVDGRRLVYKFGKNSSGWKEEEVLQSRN
Method in brief: as §1

[17] = molecular target: ETV1 (Homo sapiens, UniProt P50549 1-477)
Sequence of ETV1 (P50549 whole entry): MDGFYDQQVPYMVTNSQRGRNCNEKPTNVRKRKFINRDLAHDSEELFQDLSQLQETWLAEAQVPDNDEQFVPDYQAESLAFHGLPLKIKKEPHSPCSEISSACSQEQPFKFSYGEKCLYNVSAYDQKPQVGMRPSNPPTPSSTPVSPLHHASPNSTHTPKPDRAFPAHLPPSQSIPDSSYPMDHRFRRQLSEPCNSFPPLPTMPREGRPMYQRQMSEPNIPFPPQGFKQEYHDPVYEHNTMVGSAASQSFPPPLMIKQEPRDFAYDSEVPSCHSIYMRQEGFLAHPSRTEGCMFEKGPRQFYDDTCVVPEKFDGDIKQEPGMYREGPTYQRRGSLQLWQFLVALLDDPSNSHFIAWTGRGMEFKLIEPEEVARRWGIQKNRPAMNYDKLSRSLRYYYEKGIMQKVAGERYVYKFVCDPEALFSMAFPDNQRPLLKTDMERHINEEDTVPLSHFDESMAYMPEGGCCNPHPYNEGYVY
Method in brief: as §1

Sequence	binding signal [1]	binding signal [2]	binding signal [3]	binding signal [4]	binding signal [5]	binding signal [6]	binding signal [7]	binding signal [8]	binding signal [9]	binding signal [10]	binding signal [11]	binding signal [12]	binding signal [13]	binding signal [14]	binding signal [15]	binding signal [16]	binding signal [17]
GTAACA	1.24 fold enrichment (6-mer frequency, TF over GST control)	1.1 fold enrichment (6-mer frequency, TF over GST control)	1.05 fold enrichment (6-mer frequency, TF over GST control)	1.06 fold enrichment (6-mer frequency, TF over GST control)	1.13 fold enrichment (6-mer frequency, TF over GST control)	1.21 fold enrichment (6-mer frequency, TF over GST control)	1.12 fold enrichment (6-mer frequency, TF over GST control)	1.03 fold enrichment (6-mer frequency, TF over GST control)	1.19 fold enrichment (6-mer frequency, TF over GST control)	1.14 fold enrichment (6-mer frequency, TF over GST control)	1.08 fold enrichment (6-mer frequency, TF over GST control)	1.12 fold enrichment (6-mer frequency, TF over GST control)	1.14 fold enrichment (6-mer frequency, TF over GST control)	1.12 fold enrichment (6-mer frequency, TF over GST control)	1.03 fold enrichment (6-mer frequency, TF over GST control)	1.27 fold enrichment (6-mer frequency, TF over GST control)	1.14 fold enrichment (6-mer frequency, TF over GST control)
CACCAT	1.2 fold enrichment (6-mer frequency, TF over GST control)	1.16 fold enrichment (6-mer frequency, TF over GST control)	1.06 fold enrichment (6-mer frequency, TF over GST control)	1.08 fold enrichment (6-mer frequency, TF over GST control)	1.14 fold enrichment (6-mer frequency, TF over GST control)	1.12 fold enrichment (6-mer frequency, TF over GST control)	1.03 fold enrichment (6-mer frequency, TF over GST control)	1 fold enrichment (6-mer frequency, TF over GST control)	1.22 fold enrichment (6-mer frequency, TF over GST control)	1.05 fold enrichment (6-mer frequency, TF over GST control)	1.11 fold enrichment (6-mer frequency, TF over GST control)	1.06 fold enrichment (6-mer frequency, TF over GST control)	1.12 fold enrichment (6-mer frequency, TF over GST control)	1.21 fold enrichment (6-mer frequency, TF over GST control)	1.17 fold enrichment (6-mer frequency, TF over GST control)	1.1 fold enrichment (6-mer frequency, TF over GST control)	1.08 fold enrichment (6-mer frequency, TF over GST control)
